Source: the supplement of paper PMC4166925
± gives the standard deviation of the averaged measurements. Whole data set: some 33,000 sequences, median “E-score (dimensionless, -0.5 to 0.5)” near -0.049, cut for the highest 2% near 0.37. For the sample, the highest values were picked, then their nearest neighbours and some sequences at random.

Test system: T1, PmTbr T-box DNA-binding domain (GST fusion)
T1 sequence: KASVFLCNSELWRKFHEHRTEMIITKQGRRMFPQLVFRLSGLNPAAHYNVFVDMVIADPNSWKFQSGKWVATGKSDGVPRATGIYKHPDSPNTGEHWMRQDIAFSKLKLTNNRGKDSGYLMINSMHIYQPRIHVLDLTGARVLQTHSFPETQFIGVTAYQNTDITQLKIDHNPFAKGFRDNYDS
Experiment: PBM E-score of 8-mer (E-score (dimensionless, -0.5 to 0.5)); Tbr is Tbrain of the sea star Patiria miniata (Pm) or the sea urchin Strongylocentrotus purpuratus (Sp); higher = stronger binding preference
Settings: the construct has about 5 more residues each side
Procedure, shortened: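 Primer extension turned Universal Agilent oligonucleotide arrays double-stranded. They were incubated with 200 nM protein in PBS (pH 7.5); the protein was a GST-fused Tbr T-box DNA-binding domain expressed in BL21 E. coli at 20 °C and purified on glutathione. Every ungapped 8-mer was scored from the scanned, quantified probe intensities, and the Universal PBM Analysis Suite gave each an enrichment E-score averaged over duplicate arrays.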

Sequence | PBM E-score of 8-mer
AGAAGGGA | -0.301 ± 0.082
TCTTGGCA | 0.0497 ± 0.1
CAATGGAA | -0.144 ± 0.028
GCAGGTCA | 0.103 ± 0.027
CCCAGATA | -0.233 ± 0.14
CAAGGGGC | -0.095 ± 0.021
AGTTGACC | -0.231 ± 0.009
GTCACCGA | 0.127 ± 0.041
TGTGAACA | 0.4216 ± 0.0014
GGCGAGCA | -0.102 ± 0.048
AACCTCAG | -0.26 ± 0.042
GCCACCCC | 0.208 ± 0.0084
CATGCGAA | 0.108 ± 0.046
GCACGTGC | 0.2695 ± 0.0011
AATTGGTC | -0.139 ± 0.051
CGTACCCC | -0.186 ± 0.063
GGGCCAAA | -0.228 ± 0.029
GCCACACA | 0.279 ± 0.031
CAGGAGAC | -0.136 ± 0.017
ACAGTTAG | 0.0702 ± 0.027
GGCGACAC | 0.402 ± 0.019
CGCGTGAC | 0.342 ± 0.0057
GTGTGTCA | 0.348 ± 0.02
CATGTCAA | -0.00945 ± 0.065

Sequence | PBM E-score of 8-mer
CCACCCCG | 0.235 ± 0.033
CTGTAGCA | -0.0144 ± 0.079
AGCGCGTG | 0.27 ± 0.025
CTTTTACA | 0.169 ± 0.025
GGCGCGAC | 0.377 ± 0.025
AGGTGGCA | 0.436 ± 0.0087
AAGGCCAT | -0.225 ± 0.0052
CTAGTCAC | 0.0813 ± 0.05
CACACCGA | 0.193 ± 0.0051
AGTGTCGA | 0.4188 ± 0.0041
GCCCAACA | 0.0617 ± 0.0082
GACCTCGA | -0.0343 ± 0.13
CGGTGTGA | 0.451 ± 0.0064
ACACGTTC | 0.337 ± 0.013
CATTCGCA | 0.3497 ± 0.0027
ACTAAACT | -0.221 ± 0.1
ACACATCG | 0.382 ± 0.017
CACACATG | 0.352 ± 0.0023
ATCTCAAC | 0.0437 ± 0.036
GGGTGCCA | 0.426 ± 0.011
ACAAGTGC | 0.249 ± 0.005
CGCACGTC | 0.354 ± 0.02
TACCATAA | -0.0564 ± 0.0014
AGAGCAAA | -0.099 ± 0.029

Sequence | PBM E-score of 8-mer
ACGAGGTC | -0.113 ± 0.027
AAGCGCGG | 0.0485 ± 0.038
CTAACATC | -0.1377 ± 0.00032
AGCGTTGA | 0.102 ± 0.055
CGGTGGGC | -0.131 ± 0.04
ATACCTGC | 0.0129 ± 0.047
AGATACTC | -0.119 ± 0.09
CATCACAG | 0.109 ± 0.038
ACAACGCA | 0.105 ± 0.03
AGGTGCAA | 0.4484 ± 0.0012
AGGCGCGC | 0.152 ± 0.021
CGATGTTA | -0.192 ± 0.016
TCGGACAA | -0.0104 ± 0.018
ATCAGTGG | -0.0659 ± 0.059
AACCTCGG | -0.124 ± 0.033
CTGTGTTA | 0.158 ± 0.045
ATATGGCC | -0.235 ± 0.066
ACACACCT | 0.445 ± 0.0069
ATAACACG | 0.325 ± 0.05
CGGCAGAG | 0.00638 ± 0.076
CTGAGAAC | -0.052 ± 0.016
ACGTGCCG | 0.221 ± 0.02
AAATGGGC | 0.0759 ± 0.0097
TATTCCGA | -0.274 ± 0.013

Sequence | PBM E-score of 8-mer
TACTGACA | 0.1838 ± 0.00074
GAGACAGC | 0.0107 ± 0.051
TAGCTCAA | -0.184 ± 0.04
ACAGTAAC | 0.186 ± 0.054
CCTAGATC | -0.0223 ± 0.021
CGCGACAC | 0.375 ± 0.02
CACTTCAC | 0.396 ± 0.012
GACAAGGC | 0.101 ± 0.025
TCTGGAAA | -0.131 ± 0.019
CAGTGTGC | 0.0644 ± 0.04
ACCGACAT | 0.0334 ± 0.031
CACCCCCC | 0.165 ± 0.06
AAGAGGTG | 0.4261 ± 0.00096
CTGACACA | 0.344 ± 0.013
CATCTATC | -0.196 ± 0.023
CAACCGTG | 0.216 ± 0.013
AGAGGTGC | 0.411 ± 0.0084
ACAGTGTA | 0.0105 ± 0.032
ACTACCTC | -0.248 ± 0.022
AGTATTGG | -0.0858 ± 0.022
CACACATC | 0.381 ± 0.035
AGCACCGA | -0.00405 ± 0.11
CTCCTGCC | -0.0358 ± 0.0023
AGTTCTGC | -0.332 ± 0.0036

Sequence | PBM E-score of 8-mer
CGAGGGCA | -0.019 ± 0.015
AAGTGACT | 0.092 ± 0.006
GAAGATCC | -0.101 ± 0.034
AATAGGTG | 0.428 ± 0.013
CACCTTGC | 0.4191 ± 0.0029
GCTGTCAC | 0.3624 ± 0.0017
CAACGTCA | 0.0459 ± 0.035
CACTTGTC | 0.402 ± 0.0079
CACACCTA | 0.476 ± 0.009
ACTCAAGT | -0.000135 ± 0.051
TATTCGGA | -0.32 ± 0.033
CAATCGCG | 0.269 ± 0.026
ATAGGTAC | -0.105 ± 0.041
CCCCTCCG | 0.137 ± 0.019
CCAGTGCG | 0.133 ± 0.074
AGGCACGG | -0.0977 ± 0.04
CTAAGTGA | 0.225 ± 0.032
GAAGTGTA | 0.293 ± 0.028
CCTAGCAA | 0.128 ± 0.069
CTCGGGAC | -0.18 ± 0.058
CACGTGTA | 0.2502 ± 0.00031
AGCTGTCA | 0.3661 ± 0.003
GTCGACAA | 0.295 ± 0.022
AACCTACG | -0.21 ± 0.0028

Sequence | PBM E-score of 8-mer
AGGGTGAG | 0.137 ± 0.097
GACGATCC | -0.0686 ± 0.12
ACAAGTGT | 0.391 ± 0.0052
CCTGTGAA | 0.306 ± 0.0045
CTTCACCC | 0.0387 ± 0.019
ACGACACT | 0.298 ± 0.0045
CGGTGTTA | 0.37 ± 0.0083
AGAGTTCG | -0.201 ± 0.018
AAGTGTTA | 0.467 ± 0.0064
CGTGCGAG | 0.358 ± 0.018
CCGCTAAA | 0.275 ± 0.022
GACGCGAA | 0.126 ± 0.066
ACACCTCT | 0.48594 ± 0.00022
ACAAGTCT | 0.103 ± 0.044
CCACCCCC | 0.00912 ± 0.024
GTGTGCGA | 0.3565 ± 0.0019
GACATCTC | -0.14 ± 0.016
CTAGCACA | 0.327 ± 0.024
ACCTGTGC | 0.0647 ± 0.0069
AAAGGTGA | 0.398 ± 0.025
TAGGTCGA | -0.111 ± 0.085
